# Screening results (PubChem)
# In the library only some 10% were active in any assay of this set; here they are far more common.
# JMJD2A Tudor inh: blocks the human JMJD2A Tudor domain; O75164; AlphaScreen JMJD2A-Tudor / H3K4me3 peptide binding; Potency, µM (doses to about 114 µM), for inactives: at the top dose activity change, negative = inhibition, actives largely listed as inhibitors; 390,000 compounds, 4.4% hits; AID 504339; also: potency is read from the fitted curve at half-maximal effect; % is scaled to controls: 0 for no effect and ±100 for the full control effect; nearly all actives have a fitted effect of over 50% in size
# Target sequence (O75164 whole entry, looked up, the tested form may be a part): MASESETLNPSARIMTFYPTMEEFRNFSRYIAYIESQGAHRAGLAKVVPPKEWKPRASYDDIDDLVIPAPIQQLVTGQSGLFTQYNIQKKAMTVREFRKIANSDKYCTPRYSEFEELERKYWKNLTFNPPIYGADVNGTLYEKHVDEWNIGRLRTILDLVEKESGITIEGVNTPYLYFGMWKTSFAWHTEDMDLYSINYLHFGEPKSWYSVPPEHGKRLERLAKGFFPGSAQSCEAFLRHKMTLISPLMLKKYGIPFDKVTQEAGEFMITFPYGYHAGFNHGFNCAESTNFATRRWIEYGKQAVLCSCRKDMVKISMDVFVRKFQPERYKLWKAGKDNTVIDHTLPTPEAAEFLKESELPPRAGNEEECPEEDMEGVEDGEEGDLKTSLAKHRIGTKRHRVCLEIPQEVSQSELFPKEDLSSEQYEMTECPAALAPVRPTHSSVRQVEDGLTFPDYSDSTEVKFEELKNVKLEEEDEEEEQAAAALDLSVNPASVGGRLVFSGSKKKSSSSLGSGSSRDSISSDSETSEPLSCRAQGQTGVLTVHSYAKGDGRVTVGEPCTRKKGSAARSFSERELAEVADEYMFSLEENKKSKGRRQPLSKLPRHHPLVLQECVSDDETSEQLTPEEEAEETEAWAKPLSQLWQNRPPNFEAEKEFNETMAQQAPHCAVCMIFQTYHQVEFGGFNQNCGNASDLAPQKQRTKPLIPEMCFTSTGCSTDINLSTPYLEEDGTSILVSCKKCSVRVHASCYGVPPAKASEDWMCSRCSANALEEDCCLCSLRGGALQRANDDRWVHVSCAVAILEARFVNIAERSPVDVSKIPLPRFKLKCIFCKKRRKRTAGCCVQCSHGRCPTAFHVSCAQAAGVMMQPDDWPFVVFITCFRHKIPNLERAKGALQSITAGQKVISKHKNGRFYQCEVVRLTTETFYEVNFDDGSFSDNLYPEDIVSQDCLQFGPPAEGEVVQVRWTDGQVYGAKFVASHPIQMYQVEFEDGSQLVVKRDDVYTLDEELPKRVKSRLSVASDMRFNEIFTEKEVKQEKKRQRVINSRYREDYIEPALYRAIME
# Six1-Eya2 inh: inhibitors of human Six1/Eya2 interaction; 360,000 compounds, 0.56% hits; activity change, % (concentration not given with the values); AID 651725; AlphaScreen GST-Six1/His-Eya2 binding, biochemical; active compounds read low; in the data active = activity change below about -65%; inconclusive = mostly about -30% to -63%; also: % is scaled to controls: 0 for no effect and ±100 for the full control effect
#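 GST-Six1 + His-Eya2 (5X stock: 250/500 nM); Tris pH 8.0, 300 mM NaCl, 0.05% BSA, 0.02% Tween 20; GSH donor/Ni acceptor beads; 1 h 37 °C dark; AlphaScreen readout.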
# G9a block: blocks human histone lysine methyltransferase G9a; Q96KQ7; G9a H3K9 monomethylation, AlphaScreen, 2 h; 350,000 compounds, 8.8% hits; Potency, µM (titrated, usually from 102 µM), for inactives: top-dose activity, negative = inhibition, actives largely listed as inhibitors; AID 504332; also: potency is read from the fitted curve at half-maximal effect; % is scaled to controls: 0 for no effect and ±100 for the full control effect; nearly all actives have a fitted effect of over 75% in size
#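 Enzyme 20 nM + cpd, 15 min RT; add b-H3K9 pep 500 nM / SAM 20 uM; 2 h RT; anti-H3K9me1 Ab 0.5 ug/mL + SA donor / anti-rabbit acceptor beads 20 ug/mL each, 10 min; AlphaScreen read.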
# BAZ2B block: inhibitors of human BAZ2B bromodomain. Q9UIF8. AlphaScreen BAZ2B-H3K14Ac peptide displacement. Potency, µM (doses to about 114 µM), inactives show top-dose activity change, negative = inhibition, usual class: inhibitors. 360,000 compounds, 4.4% hits; also: potency is read from the fitted curve at half-maximal effect; % is scaled to controls: 0 for no effect and ±100 for the full control effect; nearly all actives have a fitted effect of over 60% in size
#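 AlphaScreen luminescence quantifies BAZ2B engagement of H3K14Ac peptide; the protein and biotinylated peptide are both at 50 nM final, buffer PBS pH 7.4 with 0.01% Tween-20, all steps at room temperature.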
# HP1b binding inh: inhibitors of HP1-beta chromodomain binding to methylated histone tails; P83916; AlphaScreen HP1-beta / biotin-H3K9me3 peptide binding; Potency, µM (highest dose often 114 µM), for the others: at the top dose activity change, negative = inhibition, hits mostly inhibitors; 390,000 compounds, 0.56% hits; also: potency is read from the fitted curve at half-maximal effect; nearly all actives have a fitted effect of over 70% in size
#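 Compound inhibition of the preformed complex between 50 nM HP1-beta and 50 nM biotinylated H3K9me3 peptide was read by AlphaScreen. Buffer was PBS pH 7.4 with 0.01% Tween-20. Incubations ran 30 min at room temperature, with 10 ug/mL donor/acceptor beads.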
# CtBP-E1A inh: CtBP/E1A binding inhibition | AlphaScreen GST-E1A/His-CtBP binding, 1536-well; active compounds read low | activity change, % (concentration not given with the values) | 340,000 compounds, 0.49% hits | AID 651724; in the data active = activity change below about -65%; inconclusive = mostly about -30% to -63%; also: % is scaled to controls: 0 for no effect and ±100 for the full control effect
#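 Homogeneous bead-based format: GST-tagged E1A captured on glutathione donor beads, His-tagged CtBP on nickel acceptor beads; compounds precede bead addition by 2 h at 37 °C.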
# The depositor's hits bear a star; ? = inconclusive; . = no result given; ! = a repeat was not active; [ ] = remark or other dose. Unless noted, calls follow the shape of the dose curve; as a rule, active = well fitted inhibition curve with a large enough effect; inconclusive = small, poorly fitted or top-dose-only effect; inactive = no such curve, though single readings can be large or run the other way.
SMILES,JMJD2A Tudor inh,Six1-Eya2 inh,G9a block,BAZ2B block,HP1b binding inh,CtBP-E1A inh
COc1cccc(-n2c(C)c3c(OC)cccc(=O)c3c2C)c1,?,-6,?,56µM*,-19%,-5
N#C/C(=C\c1ccccc1OCc1ccc(C(=O)O)cc1)C(=O)Nc1ccc(O)cc1,-11%[11.4 µM],-4,50µM*,-33%,?,.
CCN(CC)c1ccc(NC(=S)NC(=O)c2cccs2)cc1,18µM*,?,.,10µM*,?,.
N#Cc1nc(COc2ccccc2)oc1N1CCC(Cc2ccccc2)CC1,-32%,-24,13µM*,?,?,-22
Cc1ccc(N(Cc2cccs2)C(=O)c2ccc(OC(C)C)cc2)cc1,48%,.,65%[59 µM],18%,79%,.
COc1cc(Cl)c(C)cc1NC(=O)Cn1cnc2sc(C)c(S(=O)(=O)N3CCCCC3)c2c1=O,-21%,.,-24%[59 µM],-12%,30%,.
CCOC(=O)C1CCCCN1Cc1cc(OC)ccc1OC (stereo unspecified),18µM*,0,13µM*,?,?,3
Cc1ccc2occ(-c3nn[nH]n3)c(=O)c2c1,28µM*,0,?,50µM*,15%,-7
O=C(O)c1ccc(Oc2cc(Oc3ccc(C(=O)O)cc3)cc([N+](=O)[O-])c2)cc1,-15%,1,.,-2%,10%,9
Cc1cccc(-c2nc(CSCC(=O)N3CCN(c4ccccc4)CC3)c(C)o2)c1,?,.,?,?,-14%,.
CC(C)NC(=O)C1(C)CN(S(C)(=O)=O)CC(=O)N1CCc1ccccc1 (stereo unspecified),.,0,.,.,.,-1
CCOc1ccc(N/N=C(/C#N)C(N)=O)cc1,-30%,-14,?,-14%,16%,-11
Cc1cc(C)cc(NC2=NCC(=O)N2Cc2ccccc2)c1,-30%,4,18%[12.7 µM],-7%,22%,3
Oc1ccc(CCc2n[nH]c(=S)n2-c2ccc(F)cc2)cc1,25µM*,0,6.3µM*,-15%,17%,-2
COc1ccc(C(=O)Nc2ccc(NC(=O)c3cccc(F)c3)cn2)cc1,?,0,45µM*,?,98%,-21
C#CCOCCOCCOCCNc1nc(N2CCN(C(=O)CCCCCCCCCCNC(=O)[C@H]([C@@H](C)CC)n3cc(CCCCCN)nn3)CC2)nc(N2CCN(C(=O)CCCCCCCCCCNC(=O)[C@@H]([C@H](C)O)n3cc(C)nn3)CC2)n1,56µM*,2,-8%[2.33 µM],56µM*,?,-9
Cc1ccsc1C(=O)N1CCC1(C)C(=O)NS(=O)(=O)c1ccccc1C(F)(F)F (stereo unspecified),.,5,.,.,.,2
COC(=O)c1sc(NC(=O)c2ccc(Cn3cc(Cl)cn3)o2)c(C#N)c1C,?,-2,7.9µM*,-37%,-41%,-3
COc1cccc(C(=O)Nc2cc(-c3ccccc3)no2)c1,-19%,.,11%[59 µM],3%,35%,.
NC(=O)/C=C\C(=O)Nc1cccc(C(F)(F)F)c1,-12%,-5,10µM*,-8%,16%,-1
COc1ccc(N=C2C(=Nc3ccc(OC)cc3)N(c3ccc(N(C)C)cc3)C(=S)N2c2ccc(OC)cc2)cc1,2.2µM*,-24,8.9µM*,1.6µM*,?,-21
O=C(O)c1ccc(N=NN2CCCC2)cc1,-6%,0,35µM*,-13%,31%,8
CCS(=O)(=O)C1=NSC2=NC(=O)/C(=C\c3ccc(OC(=O)c4ccco4)cc3)C(=N)N21,-19%,-10,45µM*,?,8%,0
CC1CCC(N2CCN(S(C)(=O)=O)CC2)CC1 (stereo unspecified),3.2µM*,3,?,32µM*,45µM*,-5
CCN(CC)CCOC(=O)C1(C2CCCCC2)CCCCC1,-32%,-5,34µM*!,?,11%,-24
SMILES,JMJD2A Tudor inh,Six1-Eya2 inh,G9a block,BAZ2B block,HP1b binding inh,CtBP-E1A inh
CC(=O)N(CCc1ccccc1)c1ccc2c(c1)C1CC2CCN1C(=O)OCc1ccccc1 (stereo unspecified),.,-8,.,.,.,-11
CC(C)CC(=O)NCC(c1ccc2c(c1)OCO2)N1CCN(c2ccccc2)CC1 (stereo unspecified),-17%,.,-2%[59 µM],-13%,20%[57 µM],.
Cc1nc(Nc2ccc(S(=O)(=O)N3CCCCC3C)cc2)c2nnn(Cc3ccccc3)c2n1 (stereo unspecified),-26%,2,-10%,-29%,-3%,0
CCOc1ccc(CCN2C(=O)C3C4CCC(O4)C3C2=O)cc1OCC (stereo unspecified),-3%,2,-5%[12.7 µM],-3%,24%,-1
CC1CCCN(c2ccc(C(=O)NCc3ccco3)cc2[N+](=O)[O-])C1 (stereo unspecified),56µM*,?,?,45µM*,?,0
CCCCOc1cccc(C2C(C(=O)c3ccc(C)o3)=C(O)C(=O)N2c2nnc(C)s2)c1 (stereo unspecified),?,-14,.,-24%,4%,-6
CC12CCC(C(=O)N(CC(O)CN3CCN(Cc4ccccc4)CC3)C1=O)C2(C)C (stereo unspecified),-6%,6,-48%[12.7 µM],?,26%,5
Cc1ccc2[nH]c(=O)c(C(c3nnnn3Cc3ccccc3)N3CCc4ccccc43)cc2c1 (stereo unspecified),?,-11,28µM*,?,-3%,-13
O=C(COC(=O)c1cc2c(s1)CCC2)Nc1ccc(F)cc1,14µM*,0,?,50µM*,40µM*,6
Cn1cc(C(=O)NCCc2ccccc2)c(=O)c2cc(S(=O)(=O)N3CCCCCC3)ccc21,-19%,.,-23%[59 µM],.,26%,.
COc1ccc2nc(NC(=O)CNS(=O)(=O)c3cccs3)sc2c1,-27%,0,10%[12.7 µM],-7%,1%,1
O=C1CCCC2=C1C1O[C@](CCCCN3C(=O)c4ccccc4C3=O)(Cc3ccccc31)O2,.,.,.,-30%[22.9 µM],.,.
CSc1ccccc1NC(=O)c1cnccn1,-24%,4,25µM*,0%,6%,0
COC(=O)[C@]12CCCCC=C1N(Cc1ccco1)C(=O)[C@H](CC(=O)NCCc1ccccc1OC)C2,.,3,.,.,.,-16
Cc1c(O)c(=O)c2ccccc2n1C,22µM*,1,45µM*,-9%,30%,1
O=C(O)COc1ccccc1/C=N/NC(=O)c1cccc(S(=O)(=O)Nc2cccc(Cl)c2)c1,-11%,?,?,-35%,7%,-71*
CC(C)C1CC(c2ccccc2)(C(CN)CO)CCO1 (stereo unspecified),?,9,?,.,5%,4
